Experimental data from PubChem BioAssay AID504339 (National Center for Advancing Translational Sciences (NCATS), 2011).
Among all 390,000 compounds or so, about 17,000 (4.4%) were called active. Not shown: some 8% with an inconclusive outcome. The entries come from a sample that favours actives as a whole. Values without a mark were called inactive. Calls come from the whole dose curve; as a rule, active = well fitted inhibition curve with a large enough effect; inconclusive = small, poorly fitted or top-dose-only effect; inactive = no such curve, though single readings can be large or run the other way.

Biological target: Lysine-specific demethylase 4A (Homo sapiens) (UniProt O75164)
Sequence (O75164 whole entry, looked up, the tested form may be a part): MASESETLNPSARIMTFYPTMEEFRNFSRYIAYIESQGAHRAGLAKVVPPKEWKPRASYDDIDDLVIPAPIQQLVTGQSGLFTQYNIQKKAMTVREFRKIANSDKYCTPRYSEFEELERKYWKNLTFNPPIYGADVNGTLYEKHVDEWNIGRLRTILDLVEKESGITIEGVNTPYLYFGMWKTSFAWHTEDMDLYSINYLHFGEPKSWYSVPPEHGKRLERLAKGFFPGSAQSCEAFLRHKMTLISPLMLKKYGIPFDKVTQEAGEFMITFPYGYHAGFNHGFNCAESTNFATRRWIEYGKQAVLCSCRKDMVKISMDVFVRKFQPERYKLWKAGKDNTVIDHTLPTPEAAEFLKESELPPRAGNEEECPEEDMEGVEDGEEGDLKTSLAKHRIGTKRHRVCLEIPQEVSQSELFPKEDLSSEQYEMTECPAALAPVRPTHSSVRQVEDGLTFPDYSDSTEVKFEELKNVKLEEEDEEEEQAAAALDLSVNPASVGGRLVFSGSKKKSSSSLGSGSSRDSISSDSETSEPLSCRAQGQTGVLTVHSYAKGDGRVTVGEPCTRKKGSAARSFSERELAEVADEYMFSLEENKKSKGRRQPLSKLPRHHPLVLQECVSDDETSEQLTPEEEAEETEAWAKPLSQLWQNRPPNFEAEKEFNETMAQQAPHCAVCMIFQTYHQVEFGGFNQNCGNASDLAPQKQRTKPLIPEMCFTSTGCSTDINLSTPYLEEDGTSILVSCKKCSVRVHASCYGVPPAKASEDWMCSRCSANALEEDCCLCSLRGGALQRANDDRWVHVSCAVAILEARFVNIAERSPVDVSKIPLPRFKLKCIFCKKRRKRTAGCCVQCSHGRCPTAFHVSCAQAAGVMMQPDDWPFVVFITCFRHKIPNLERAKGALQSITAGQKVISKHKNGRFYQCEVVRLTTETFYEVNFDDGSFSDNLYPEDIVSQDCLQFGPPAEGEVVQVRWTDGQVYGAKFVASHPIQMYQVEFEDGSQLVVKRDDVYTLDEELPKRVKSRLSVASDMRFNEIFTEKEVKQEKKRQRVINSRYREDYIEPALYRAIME
Experiment: qHTS Assay for Inhibitors of JMJD2A-Tudor Domain; note: nearly all actives have a fitted effect of over 50% in size
Conditions: AlphaScreen JMJD2A-Tudor / H3K4me3 peptide binding; series mostly up to 114 µM; activity change, negative = inhibition: at the top concentration
% is set by controls: 0 for no effect and ±100 for the full control effect; potency is the fitted concentration of half-maximal effect.

SMILES | Potency | activity change, negative = inhibition
COc1ccc(CNC(=O)COCc2cc(-c3cccs3)on2)cc1OC |  | -9.9%
Cc1cc(C)c(NC(=O)CSc2nc3nccnc3c(=O)n2CCc2c[nH]c3ccccc23)c(C)c1 |  | -1.32%
O=C1C[C@@H](c2ccc3ccccc3c2)N1S(=O)(=O)c1ccccc1[N+](=O)[O-] |  | -23.4%
S=C(NCCc1ccccc1)NCc1ccccc1Cl |  | -6.57%
Cc1cc(C)c(/C=C/c2onc(C)c2S(=O)(=O)N2CCC(C(=O)Nc3ccc(Cl)cc3C)CC2)c(C)c1 |  | -1.92%
c1ccc2c(CCN3CCNC[C@H]3Cc3cccc4ccccc34)cccc2c1 | 56.2 µM (active) | 
COc1ccc(Cl)cc1NC(=O)CSc1nc(=O)[nH]c2c1CCCC2 |  | -2.27%
CCc1ccc(NC(=O)CCS(=O)(=O)c2cc3c(cc2Cl)NC(=O)CO3)cc1 |  | -16.8%
COC(CCN(C)C)(c1ccccc1)c1ccccc1 |  | -9.55%
CC(=O)Nc1ccc(NC(=O)COc2ccc(S(=O)(=O)NC(C)c3ccccc3)cc2)cc1 (stereo not given) |  | -12.4%
COc1cc(OC)c(NC(=O)c2cnc(N3CCCC3)nc2C)cc1Cl |  | 5.63%
COc1ccc(NC(=O)C(c2ccccc2)N2Cc3ccccc3C2=O)cc1 (stereo not given) |  | -26%
S=c1[nH]nc(-c2cc(-c3ccccc3)n[nH]2)n1/N=C/c1c2ccccc2cc2ccccc12 | 39.8 µM (active) | 
CCN(C(=O)COC(=O)c1ccccc1O)c1cccc2ccccc12 |  | 5.48%
COc1ccc([C@H]2CC(=O)C=C(c3ccc(C)cc3)C2)cc1 |  | 4.23%
COc1ccc(Cl)cc1NC(=O)c1sc2nc3c(cc2c1N)CN(C)CC3 |  | -8.42%
O=C(COc1ccc(/C=N/NS(=O)(=O)c2ccccc2)cc1)NCCc1ccccc1 |  | -1.37%
CCOC(=O)c1cccc(NS(=O)(=O)c2cc(-c3cnc(C)o3)ccc2OC)c1 |  | -33.4%
CC1CC(C)CN(C/C=C/c2ccccc2[N+](=O)[O-])C1 (stereo not given) |  | -24.5%
Cc1cccc(NC(=O)CN(c2ccc(C(C)C)cc2)S(=O)(=O)c2c(C)nn(C)c2C)c1C |  | -11.3%
S=c1nc2ccccc2c2nc(-c3cccnc3)[nH]n12 |  | -17.6% [at 11.4 µM]
C/C=C/c1ccc(OCC(O)CN2CCCCCCC2)c(OC)c1 (stereo not given) | 3.16 µM (active) | 
Cc1ccc2c(=O)c(C(=O)c3ccc(Cl)cc3)cn(CC(=O)NC3CCCCC3)c2n1 |  | -14.6%
CC(=NNC(=S)N1CCCCCC1)c1ccccn1 | 11.2 µM (active) | 
Cc1cc(C)cc(Nc2ncnc3onc(-c4ccc(F)cc4)c23)c1 |  | 19.4%
COc1ccccc1C(=O)N(Cc1ccc(C)o1)C1CCS(=O)(=O)C1 (stereo not given) |  | 2.07%
CC(C)(C)N(CC#CCC(O)(c1ccccc1)C1CCCC1)CCO (stereo not given) | 50.1 µM (active) | 

SMILES | Potency | activity change, negative = inhibition
CCOc1ccccc1OCCCNCc1ccccc1 | 5.01 µM (active) | 
CCOc1cc(-c2nnc(SCC(=O)NC3CCCCC3)nc2-c2ccc(OC)c(OCC)c2)ccc1OC |  | -35%
CCC1CCCCN1Cc1c(O)ccc2c(=O)c(Oc3ccccc3Cl)c(C(F)(F)F)oc12 (stereo not given) |  | -3.78%
CCOc1ccc(CCNC(=O)CN(c2ccc(C)cc2)S(=O)(=O)N(C)C)cc1OCC |  | -2.98%
CCS(=O)(=O)c1cc([N+](=O)[O-])c(Sc2ccccc2N)s1 | 44.7 µM (active) | 
S=C(NNC(=S)NC1CC2C=CC1C2)NC1CC2C=CC1C2 (stereo not given) | 3.16 µM (active) | 
Cc1ccc(-c2nnc(SCc3ccccc3C)o2)cc1 |  | 150%
CCOc1ccc2nc(/N=C/c3nc(-c4ccccc4)oc3O)sc2c1 |  | 0.641%
O=C1CC(Sc2ncn[nH]2)C(=O)N1c1ccccc1 (stereo not given) | 39.8 µM (active) | 
CC1=C(N2CCN(c3ncccn3)CC2)CCC1=O |  | -10%
O=c1cc(CO)oc(CN2CCC(Cc3ccccc3)CC2)c1O |  | -4.12%
CCOC(=O)c1c(C)oc2ccc(N(C(=O)c3ccncc3)S(=O)(=O)c3ccc(CC)cc3)cc12 |  | -29.1%
CCN(CCCNC(=O)Cn1ncc2c([nH]c3ccccc32)c1=O)c1cccc(C)c1 |  | -24.8%
Cc1ccc(F)cc1S(=O)(=O)N1CCC(c2nc3ccccc3s2)CC1 |  | 8.18%
Cc1ccc2nc(COc3ccccc3NC(=O)Nc3ccc(F)c(Cl)c3)cc(=O)n2c1 |  | -14.3%
COc1cc(OC)c2c(c1)OC(=O)CC2c1cc(OC)c(OC)c(OC)c1 (stereo not given) |  | -10.1%
CCOC(=O)c1cccc(NC(=O)Cn2cnc3nc4c(cc3c2=O)CCCC4)c1 |  | -1.92%
Cc1cccc2nc(-c3ccc(Cl)s3)c(Nc3ccc4c(c3)OCCO4)n12 | 31.6 µM (active) | 
CN1CCN(C(=O)c2ccc(-c3ccc(Br)cc3)o2)CC1 |  | -26.3%
CC(OC(=O)c1ccc2ccccc2n1)C(=O)c1ccccc1 (stereo not given) |  | -2.94% [at 11.4 µM]
COc1ccc(NC(=O)C(=O)NCc2ccco2)cc1 |  | -10.1%
CC(=O)N1CC[n+]2c(-c3ccc([N+](=O)[O-])cc3)csc21 | 7.94 µM (active) | 
CC(C)c1ccc(NC(=S)NC2CC3C=CC2C3)cc1 (stereo not given) |  | -10%
Cc1cccc2c(=O)cc(CSc3ccccc3NC(=O)C(C)C)[nH]c12 |  | -6.49%
O=C(O)CSc1ccc(S(=O)(=O)N2CCCC2)cn1 |  | -1.35%
CCN(CC)CCNC(=O)Cn1cnc2sc(C)c(S(=O)(=O)N3CCOCC3)c2c1=O |  | -3.57%
COc1cc(CN(CC2CCCO2)C(=O)c2ccccc2F)cc(OC)c1OC (stereo not given) |  | -20.4%

SMILES | Potency | activity change, negative = inhibition
O=C(CN1CCN(Cc2ccccc2)CC1)Nc1ccc(F)c(F)c1 | 6.31 µM (active) | 
CCCCCn1c(=O)[nH]c2cc(C(=O)NCCN(C)CCCC)ccc2c1=O |  | -6.48%
CNc1nnc(-c2ccco2)s1 |  | -1.99%
O=C(N[C@@H](Cc1ccccc1)C(=O)OCc1ccccc1)c1nc[nH]c1C(=O)NC1CCNCC1 |  | -31.2%
O=C(CCC1CCCN(C(=O)c2ccc(F)c(F)c2)C1)N1CCN(c2ccccn2)CC1 (stereo not given) |  | -7.35%
Nc1nc(SCc2ccc([N+](=O)[O-])cc2)c2ncn(C3OC(CO)C(O)C3O)c2n1 (stereo not given) |  | -18.2%
COc1ccc(CCNC(=O)COC(=O)C2CC2C)cc1 (stereo not given) |  | 7.09%
Cc1c(Cl)cccc1NC(=O)N1CCN(C(=O)c2nsc3ccccc23)CC1 |  | -0.649%
COc1ccc(CCN=C2SCC(=O)N2Cc2ccccc2)cc1OC |  | -12.9%
CCC(CC)C(=O)N1CCN(c2cccc(C)c2C)CC1 |  | 8.94%
CN(C)CCCn1c(-c2ccc(Cl)cc2)csc1=Nc1ccccc1 | 39.8 µM (active) | 
CCOc1ccc(CCNC(=O)Cn2nc(CC)n3c(cc4sc(CC)cc43)c2=O)cc1OCC |  | -15.6%
CC(NC(=O)c1cc(Sc2ccc(F)cc2F)nc2ccccc12)c1ccccc1 (stereo not given) |  | -26%
CCOC(=O)c1cnc2c(C)cc(Cl)cc2c1NCCc1ccc(OC)c(OC)c1 |  | -1.04%
Cc1ccc(C)c2c1cc(C)c1nnc(SCC(=O)Nc3cccc(C(=O)O)c3)n12 | 12.6 µM (active) | 
Cc1cc(N2C(=O)C(=O)/C(=C(/O)c3ccccc3)C2c2cccc(Br)c2)no1 (stereo not given) |  | -28.3%
COc1ccc(-c2nn3c(-c4ccc(OC)cc4)nnc3c3ccccc23)cc1 |  | 5.15%
COc1cc(C(=O)N2CCN(C(=O)COc3cccc(C)c3)CC2)cc(OC)c1OC |  | -13.1%
Cc1cc(OCC(=O)NC2CCN(C)CC2)ccc1[N+](=O)[O-] |  | -9.59%
CCOC(=O)c1c(NC(=O)Cc2coc3ccc(CC)cc23)sc2c1CCC2 |  | 5.56%
O=C(Nc1nnc(C2=COCCO2)o1)c1ccc([N+](=O)[O-])s1 | 56.2 µM (active) | 
Cc1ccccc1CSCCNC(=O)C1CCN(S(=O)(=O)Cc2ccccc2)CC1 |  | -11.9%
O=C(Nc1cccc(Cl)c1N1CCOCC1)c1ccc2c(c1)OCCO2 |  | -11.1%
COc1ccc(OC)c(NC(=O)CN(C)CCOc2ccc(Br)cc2)c1 |  | -21.7%
COC(=O)c1cc(NC(=O)CCc2c(C)nc3c4c(C)cc(C)nc4nn3c2C)cc(C(=O)OC)c1 |  | -13.2%
N#CN1CCC(NS(=O)(=O)c2cccc(F)c2)C1 (stereo not given) |  | -4.11%
Cc1cccc(Cc2c(C)nc3nc(SCc4ccccc4Cl)nn3c2C)c1 |  | 13.3%

SMILES | Potency | activity change, negative = inhibition
CN1CCN(c2oc(-c3ccc(COc4ccc(Cl)cc4)o3)nc2C#N)CC1 | 39.8 µM (active) | 
Cc1c(Br)c([N+](=O)[O-])nn1CC(=O)N1CCN(Cc2ccccc2)CC1 |  | -4.12%
O=C(O)CSC(NC(=O)c1cccnc1)(C(F)(F)F)C(F)(F)F | 89.1 µM (active) | 
CCOC(=O)C1Nc2ccc(C(F)(F)F)cc2C2C=CCC12 (stereo not given) | 50.1 µM (active) | 
COCCn1c(SCC(=O)c2cc(C)ccc2C)nc2cc(C(=O)NC3CCCC3)ccc2c1=O |  | -10.4%
COc1ccccc1-c1cc(C(F)(F)F)nc(S(=O)(=O)CCCC(=O)Nc2ccc(F)cc2F)n1 |  | -6.48%
COc1ccc(-c2csc(-c3c(N)c(C(=O)c4ccc(OC)c(OC)c4)n4ccccc34)n2)cc1 |  | -19.1%
COc1cc(/C=C/C(=O)Nc2ccc(OC)c(S(=O)(=O)N3CCOCC3)c2)ccc1OCC#N |  | -21.4%
Cc1ccccc1CNC(=O)C1CCCN(S(=O)(=O)N(C)c2ccc(F)cc2)C1 (stereo not given) |  | 3.66%
Cc1ccccc1C(=O)Nc1nnc(S(=O)(=O)N(C)c2ccc(Cl)cc2)s1 |  | 2.96%
Brc1cccc(-c2nnn3c2nc(NC2CCCCC2)c2ccccc23)c1 |  | 21.2%
COc1ccc(CCNC(=O)CCc2c(C)nc3c(c(C)nn3-c3ccc(C)c(C)c3)c2C)c(OC)c1OC |  | -14.5%
CCOc1ccc(/C=C(/C#N)c2nnc(N3CCOCC3)n2-c2ccccc2)cc1OC |  | -20.7%
C#CC(CCN1CCCCC1)(OC)c1ccccc1 (stereo not given) |  | -6.8%
Cc1nc2nc(NCc3cccc(Br)c3)[nH]n2c(=O)c1Cc1ccccc1 |  | -9.38%
CCn1c(SCC(=O)NC2=NCCS2)nnc1C(C)NC(=O)c1ccccc1F (stereo not given) |  | 0.714%
Cc1ccc(CN(C(=O)COc2ccc(Cl)cc2C)C2CCS(=O)(=O)C2)o1 (stereo not given) | 11.2 µM (active) | 
CCOC(=O)c1cccc(NC(=O)c2ccc(F)cc2F)c1 |  | -3.6%
C#CCOCCOCCOCCNc1nc(N2CCN(C(=O)C(Cc3ccc(O)cc3)n3cc(C(N)CC(C)C)nn3)CC2)nc(N2CCN(C(=O)C(Cc3ccc(O)cc3)n3cc(C(N)C(C)CC)nn3)CC2)n1 (stereo not given) | 50.1 µM (active) | 
Cc1ccc(-n2ncc3c(N4CCC(C(N)=O)CC4)ncnc32)cc1 |  | -5.2%
Cc1ccc(C(=O)N/C(=C/c2cccs2)C(=O)NCC2CCCO2)cc1 (stereo not given) |  | -4.23%
COc1ccc(OCc2n[nH]c(=S)n2N)cc1 | 3.98 µM (active) | 
CCC1=Nc2cc(C(=O)NCCCOC(C)C)ccc2Sc2ccc(C)cc21 |  | -26.2%
COc1ccc(CCNS(=O)(=O)c2cccc3cccnc23)cc1OC |  | -18.8%
